Several values for one entry are separate records, joined by “and”; a condition that tells them apart may be missing. Equal values may be shown once. A number with no mark means an inactive call. Results filed as inconclusive are left out. Where a call stands in place of a potency, no number is given. Activity calls are given as the source filed them. Unless noted, calls come from the whole dose curve; as a rule, active = well fitted curve in the direction sought with a large enough effect; inconclusive = small, poorly fitted or top-dose-only effect, or another doubt; inactive = no such curve, though single readings can be large; an effect the other way counts as inactive or inconclusive.

The source of these data is PubChem BioAssay (NCATS).

Assay [1] deals with Tyrosine-protein kinase Yes (Homo sapiens) (UniProt P07947). As to the kind of experiment: qHTS for small molecule inhibitors of Yes1 kinase: Primary Screen (AID 686947). Note: nearly all actives have a fitted effect of over 60% in size. Note: potency is the fitted concentration of half-maximal effect. The gist of the method: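 ADP-Glo luminescence readout; final 4 nM Yes1, 0.1 mM ATP, 0.3 mg/mL poly(E4Y), Tris pH 7.5, MgCl2, DTT, Brij-35. 20 min compound preincubation, 60 min reaction at RT. Normalized to DMSO wells with and without enzyme.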
On the technique in general: Quantitative high-throughput screening tests each substance at several concentrations.

Assay [2] can be described thus: qHTS for small molecule inhibitors of Yes1 kinase: Counter Assay (AID 686950).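 Note: no kinase present so only ADP-Glo detection of a fixed ADP amount is tested; luminescence from ADP-Glo reporting ADP in a fixed ATP and ADP mixture; series mostly up to about 77 µM.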 An outline of the steps:
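Enzyme-free ADP-Glo interference check: compounds were preincubated 20 min in buffer, then an ATP/ADP mix (0.08 mM ATP, 0.02 mM ADP final) was added for 60 min at room temperature before two-step ADP-Glo luminescence detection.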

Assay [3] in a line: qHTS assay for small molecule activators of the p53 signaling pathway (AID 651743; active = well fitted activation curve with a large enough effect in the signal ratio, not every such curve was filed as active; the % refers to the signal ratio; note: series mostly up to about 92 µM). The following applies: HCT-116 p53RE-bla, beta-lactamase FRET ratio, 16 h; hits give high values. An outline of the steps:
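p53RE-bla HCT-116 cells with a stably integrated beta-lactamase reporter under p53 response elements were plated, rested 5 hours at 37 C/5% CO2, then exposed to compounds in DMSO for 16 hours at 37 C. LiveBLAzer B/G FRET substrate was read after 2 hours at room temperature.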

The nature of assay [4]: qHTS assay for small molecule activators of the nuclear factor-kappa B (NF-kB) signaling pathway (AID 651749; active = well fitted activation curve with a large enough effect in the signal ratio; the % refers to the signal ratio; note: series mostly up to about 77 µM). Particulars: NF-kB-bla ME-180 cells, beta-lactamase FRET ratio, 16 h; hits give high values. An outline of the steps:
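ME-180 cells stably carrying a beta-lactamase reporter under an NF-kB response element were exposed to compound or DMSO vehicle for 16 hr at 37C, 5% CO2. Pathway activation was read by FRET, since reporter expression disrupts FRET.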

A short description of assay [5]: qHTS assay for environmental chemicals that activate the Aryl hydrocarbon Receptor (AhR) signaling pathway (AID 651777). Note: nearly all actives have a fitted effect of over 15% in size. The following applies: 1A2-DRE human hepatoma cells, luciferase, 24 h; hits give high values. The gist of the method: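 Following a 24 hr incubation with test chemicals at 37 C and 5% CO2, 1A2-DRE human hepatoma cells received One-Glo reagent; after 30 min at room temperature, luciferase output reflected CYP1A2 induction via AhR.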

Assay [6] concerns the target Peroxisome proliferator-activated receptor alpha (Homo sapiens) (UniProt Q07869). Kind of assay: qHTS assay for small molecule agonists of the peroxisome proliferator-activated receptor alpha (PPARalpha) signaling pathway (AID 651778). Particulars: PathHunter PPARalpha complementation, chemiluminescence, 6 h; hits give high values. An outline of the steps:
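Cells plated at 2,000/well and held overnight at 37 C, 5% CO2, then compound added by pin tool for 6 hr; after PathHunter detection reagent and 60 min at room temperature, chemiluminescence from enzyme complementation was read.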

The nature of assay [7]: qHTS for Inhibitors of Ubiquitin-specific Protease USP2a Using CHOP2 as the Reporter: K633 Counterscreen (AID 652168). Note: series mostly up to about 57 µM. The source says: Homeostasis of cellular proteins is maintained through a combination of synthesis and degradation. The pathway that accounts for the majority of protein degradation is the ubiquitin-proteasomal pathway. Ubiquitin (Ub) is highly conserved in all cells and the generation of a multi-Ub chain typically targets proteins for degradation by the proteasome. However, ubiquitination is highly reversible and dynamic. Deubiquitination, the reverse process, is catalyzed through the action of enzymes referred to as isopeptidases or deubiquitinating enzymes (DUBs). This group of enzymes is collectively responsible for maintaining adequate pools of free ubiquitin and regulating the ubiquitination status of cellular proteins. The class of DUBs referred to as the ubiquitin-specific proteases (USP) family functions endoproteolytically to cleave Ub chains from a wide range of protein substrates. USP2a deubiquitinates fatty acid synthase (FASN) which has recently been identified as an emerging oncology target. To identify inhibitors of USP2a a cell-free qHTS assay was employed. To determine whether the compounds interacted with the detection system alone, the effect of compounds on the substrate of assay 2.1.3 over time was determined in a 1536-well assay. A compound that modulates the fluorescence over time would be indicative of interference with the detection system. […]

Assay [8] is described as follows: qHTS for Inhibitors of Ubiquitin-specific Protease USP2a Using CHOP2 as the Reporter: Cytotox Assay (AID 652170). Note: potency is the fitted concentration of half-maximal effect; nearly all actives have a fitted effect of over 70% in size. Particulars: HCT116 viability, CellTiter-Glo luminescence, 72 h. An outline of the steps: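 HCT116 human colon cancer cells, 600 per well in DMEM with 10% FBS, exposed to compounds for 72 hr at 37 deg C. ATP measured by CellTiter-Glo luminescence, normalized to DMSO cells and no-cell background.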

Assay [9] deals with Ubiquitin carboxyl-terminal hydrolase 2 (Homo sapiens) (UniProt O75604). Kind of assay: qHTS for Inhibitors of Ubiquitin-specific Protease USP2a Using CHOP2 as the Reporter: K484 Substrate (AID 652173).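 Note: cleavage of internally quenched K48 di-ubiquitin substrate measured as rising fluorescence over time; potency is the fitted concentration of half-maximal effect; nearly all actives have a fitted effect of over 70% in size.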 Particulars: USP2 cleavage of DiUb K48 IQF substrate, fluorescence. The source says:
Homeostasis of cellular proteins is maintained through a combination of synthesis and degradation. The pathway that accounts for the majority of protein degradation is the ubiquitin-proteasomal pathway. Ubiquitin (Ub) is highly conserved in all cells and the generation of a multi-Ub chain typically targets proteins for degradation by the proteasome. However, ubiquitination is highly reversible and dynamic. Deubiquitination, the reverse process, is catalyzed through the action of enzymes referred to as isopeptidases or deubiquitinating enzymes (DUBs). This group of enzymes is collectively responsible for maintaining adequate pools of free ubiquitin and regulating the ubiquitination status of cellular proteins. The class of DUBs referred to as the ubiquitin-specific proteases (USP) family functions endoproteolytically to cleave Ub chains from a wide range of protein substrates. […] Confirmed qHTS active compounds were tested in orthogonal USP2 assays utilizing a di-ubiquitin substrate labeled with a quencher on one ubiquitin and a fluorescent compound on the other, i.e. the substrate has internally quenched fluorescence or IQF (Lifesensors). In the presence of active USP2, the diubiquitin (DiUb) is cleaved and the fluorescence at 598 nm increases. […] Upon inhibition of USP2, the fluorescence signal from cleaved substrate increases less over time than in the absence of an inhibitor. […]

Sequence of Tyrosine-protein kinase Yes (Homo sapiens) (P07947 whole entry, looked up): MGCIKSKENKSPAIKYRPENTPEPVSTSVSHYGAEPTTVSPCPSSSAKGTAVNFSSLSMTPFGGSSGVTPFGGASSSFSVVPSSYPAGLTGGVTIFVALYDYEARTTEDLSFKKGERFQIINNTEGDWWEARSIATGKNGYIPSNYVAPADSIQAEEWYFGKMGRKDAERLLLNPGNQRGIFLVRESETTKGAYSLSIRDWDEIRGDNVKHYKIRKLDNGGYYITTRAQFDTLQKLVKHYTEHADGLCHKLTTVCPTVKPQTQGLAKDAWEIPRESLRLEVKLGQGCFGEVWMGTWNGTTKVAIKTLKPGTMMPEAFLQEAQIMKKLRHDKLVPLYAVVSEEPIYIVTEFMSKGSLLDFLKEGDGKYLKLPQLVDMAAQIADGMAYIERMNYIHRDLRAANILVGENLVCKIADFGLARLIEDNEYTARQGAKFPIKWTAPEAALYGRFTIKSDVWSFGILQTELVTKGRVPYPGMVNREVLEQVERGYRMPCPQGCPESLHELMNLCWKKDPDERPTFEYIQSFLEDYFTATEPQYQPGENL
Sequence of Peroxisome proliferator-activated receptor alpha (Homo sapiens) (Q07869 whole entry, looked up): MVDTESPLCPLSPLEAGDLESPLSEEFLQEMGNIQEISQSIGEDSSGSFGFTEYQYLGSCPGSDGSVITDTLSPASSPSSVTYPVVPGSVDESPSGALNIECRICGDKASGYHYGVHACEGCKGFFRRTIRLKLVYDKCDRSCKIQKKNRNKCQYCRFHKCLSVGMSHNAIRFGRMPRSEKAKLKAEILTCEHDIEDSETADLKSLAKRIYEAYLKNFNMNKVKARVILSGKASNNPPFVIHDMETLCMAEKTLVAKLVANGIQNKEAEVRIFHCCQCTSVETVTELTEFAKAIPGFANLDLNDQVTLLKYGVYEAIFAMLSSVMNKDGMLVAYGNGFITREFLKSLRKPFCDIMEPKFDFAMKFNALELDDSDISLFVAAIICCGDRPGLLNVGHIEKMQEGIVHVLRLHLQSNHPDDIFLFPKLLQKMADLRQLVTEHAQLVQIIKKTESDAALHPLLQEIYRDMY
Sequence of Ubiquitin carboxyl-terminal hydrolase 2 (Homo sapiens) (O75604 whole entry, looked up): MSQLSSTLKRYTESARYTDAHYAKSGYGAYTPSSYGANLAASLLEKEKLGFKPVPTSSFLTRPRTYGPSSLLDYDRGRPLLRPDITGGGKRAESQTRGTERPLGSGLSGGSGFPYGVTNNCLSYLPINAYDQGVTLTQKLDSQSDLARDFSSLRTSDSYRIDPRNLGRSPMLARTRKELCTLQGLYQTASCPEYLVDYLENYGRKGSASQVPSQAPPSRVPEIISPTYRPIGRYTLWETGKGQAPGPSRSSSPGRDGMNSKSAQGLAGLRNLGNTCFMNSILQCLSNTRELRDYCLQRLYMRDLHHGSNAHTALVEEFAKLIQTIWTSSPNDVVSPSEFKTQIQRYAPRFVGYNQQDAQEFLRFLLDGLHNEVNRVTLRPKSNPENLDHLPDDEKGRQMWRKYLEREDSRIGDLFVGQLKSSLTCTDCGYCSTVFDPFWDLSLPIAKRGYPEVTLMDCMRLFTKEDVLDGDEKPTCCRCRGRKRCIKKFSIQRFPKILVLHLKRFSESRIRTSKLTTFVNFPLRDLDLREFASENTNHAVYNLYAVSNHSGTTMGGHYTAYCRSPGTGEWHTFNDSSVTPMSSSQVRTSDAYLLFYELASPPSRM

As to `CC(C)(O)CCc1ccc(OCc2cc(-c3cccc(OC(F)F)c3)c3ncccc3c2)cc1`, the Potency entry in assay [1] is “inactive”. For the same compound, the compound was called inactive in assay [2].
With `CN1CCC(CNc2ccc3ncc(-c4cccc(OC(F)(F)F)c4)n3n2)CC1`, in assay [1], the Potency is 97.2 nM (active). The outcome in assay [2] was inactive.
With `O=C(O)CCCc1c[nH]c2ccccc12`, the activation in [3] is -6.63%; in assay [4], -1.42%; in [5] it was 1.2%. Moreover, the max response in [6] is -0.171%.
In the case of `CC(NCc1ccc2c(c1)nc(NC(=O)c1ccc(-c3cn[nH]c3)s1)n2CC(C)(C)O)C(C)(C)C` (stereo not given), the Potency in assay [1] is 5.5 nM (active) and 0.2 nM (active). Besides, in assay [2], the result was inactive.
`Cc1cc(Nc2cc(N3CCN(C)CC3)nc(C=Cc3ccccc3)n2)n[nH]1`: the Potency in [1] is 30.7 nM (active). Besides, in assay [2], the compound was classed as inactive.
The corresponding values for `CCCCCN(CCC12CC3CC(CC(C3)C1)C2)C(=O)NCCCc1ccncc1` are “inactive” and “inactive”.
The corresponding values for `O=C(c1ccc(Nc2nccc(-c3cc4ccccc4s3)n2)cc1)N1CCC(N2CCCC2)CC1` are 68.8 nM (active) and “inactive”.
For `C[C@]1(CO)CN(c2cc(C(=O)Nc3ccc4c(c3)-c3c(c(C(N)=O)nn3-c3ccc(F)cc3)CC4)c(Cl)cn2)C[C@@]1(C)CO`, in that order: “inactive” and “inactive”.
`CC(C)CC(=O)Nc1n[nH]c2c1CN(C(=O)C1CCN(C)CC1)C2(C)C`: in assay [1], the Potency is 12200 nM (active). In assay [2], the call was inactive.
The corresponding values for `Cn1c2cc(S(C)=O)sc2c2cnn(Cc3cccc(N)c3)c(=O)c21` (stereo not given) are “inactive” and “inactive”.
The corresponding values for `CN(C)CCCN=c1c2ccccc2n(C)c2[nH]c(=O)n(C)c(=O)c12` are “inactive” and “inactive”.
In the case of `N#CCNC(=O)c1ccc(-c2ccnc(Nc3ccc(N4CCOCC4)cc3)n2)cc1`, the Potency in assay [1] was 972 nM (active). In [2], the compound was called inactive.
For `Cc1ccc(-c2ncn(-c3ccc(Nc4nccc(-c5cccc(N6CCOCC6)c5)n4)cc3)n2)cn1`, in assay [1], the Potency was 12200 nM (active). For the same compound, the result in assay [2] was inactive.
As for `CCC[C@H](NC(=O)C(C#N)=Cc1cccc(Br)n1)c1ccccc1`, the Potency result in [1] was “inactive”. In assay [2], the compound was classed as inactive.
Regarding `C=CC(=O)Nc1cc2c(Nc3ccc(F)c(Cl)c3)ncnc2cc1C#CC(C)(C)N1CCN(C)CC1`, the Potency in assay [1] is 97.2 nM (active). Besides, the compound was called inactive in assay [2].
For `O=C(C=Cc1cccnc1)NCCCCC1CCN(C(=O)c2ccccc2)CC1`, in that order: “inactive” and “inactive”.
In the case of `COc1cc2nccc(Oc3ccc(NC(=O)C4(C(=O)Nc5ccc(F)cc5)CC4)cc3)c2cc1OC`, in [1], the Potency was 1090 nM (active). In assay [2], the result was inactive.
With `COc1cc2ncn(-c3cc(OCc4ccccc4C(F)(F)F)c(C(N)=O)s3)c2cc1OC`, the Potency result in assay [1] was “inactive”. Besides, the compound was classed as inactive in assay [2].
Regarding `CC(C)C[C@H](NC(=O)CNC(=O)c1cc(Cl)ccc1Cl)B(O)O`, the Potency result in assay [1] was “inactive”. In addition, the result in assay [2] was inactive.
On to `O=C(NCCCNc1nc(Nc2cccc(NC(=O)N3CCCC3)c2)ncc1I)c1cccs1`, for which, in assay [1], the Potency was 1.37 µM (active) and 1.22 µM (active). Moreover, the compound was classed as inactive in [2].
On to `Cc1[nH]c2ccccc2c1CCNCc1ccc(C=CC(=O)NO)cc1`, for which, in [1], the Potency is 13700 nM (active). Moreover, the compound was called inactive in assay [2].
The corresponding values for `Cn1cncc1[C@@](N)(c1ccc(Cl)cc1)c1ccc2c(c1)c(-c1cccc(Cl)c1)cc(=O)n2C` are “inactive” and “inactive”.
For `c1ccc2c(CCNc3ccc(Nc4ccncc4)cc3)c[nH]c2c1`, in that order: “inactive” and “inactive”.
The corresponding values for `CCOc1cc2ncc(C#N)c(Nc3ccc(F)c(Cl)c3)c2cc1NC(=O)C=CCN(C)C` are 43.4 nM (active) and “inactive”.
For the compound `COc1ccc(OC)c(-c2nnc3ccc(-c4ccc(OC)c(O[C@@H]5CCOC5)c4)nn23)c1`, in [1], the Potency result was “inactive”. The result in [2] was inactive.
On to `COc1ccc(C=Cc2cc(OC)c(OC)c(OC)c2)cc1O`, for which, in assay [1], the Potency entry was “inactive”. For the same compound, in assay [2], the result was inactive.
In the case of `Cc1ccc(S(=O)(=O)Nc2cc(Cl)ccc2C(=O)Nc2nc(-c3ccccc3)cs2)cc1`, the outcome in assay [7] and in assay [2] was inactive. The Potency is 5260 nM (active) in assay [8] and 1220 nM (active) in [9].
Take `CC=C1NC(=O)[C@H]2CSSCCC=C[C@H](CC(=O)N[C@H](C(C)C)C(=O)N2)OC(=O)[C@H](C(C)C)NC1=O`: in assay [1], the Potency entry is “inactive”. The result in assay [2] was inactive.
`CC[C@@H]1C(=O)N(C)c2cnc(Nc3ccc(C(=O)NC4CCC(N5CCN(CC6CC6)CC5)CC4)cc3OC)nc2N1C(C)C` (stereo not given in full): the Potency entry in assay [1] is “inactive”. The outcome in assay [2] was inactive.
As for `Nc1ccccc1NC(=O)c1ccc(CNc2nccc(-c3cccnc3)n2)cc1`, the Potency entry in assay [1] is “inactive”. Further, the outcome in [2] was inactive.
Take `CC(=O)OCCN1C(=O)c2c(C)nc3ccc(S(=O)(=O)N4CCOCC4)cc3c2C1=O`: in [1], the Potency entry was “inactive”. Also, the compound was classed as inactive in [2].
Take `COc1cc2ncnc(Nc3ccc(F)c(Cl)c3)c2cc1NC(=O)C=CCN1CCCCC1`: the Potency in [1] was 194 nM (active). Moreover, the result in assay [2] was inactive.
Turning to `COCCn1c2c([n+](Cc3cnccn3)c1C)C(=O)c1ccccc1C2=O`, the Potency result in assay [1] is “inactive”. For the same compound, in assay [2], the compound was classed as inactive.
